Bioassay records as filed in PubChem BioAssay.
In the library only some 2.2% were active in any assay of this set; here they are far more common.
TGFb inhibitor – inhibitors of TGF-b signaling. HepG2 CAGA-GFP TGF-b/SMAD3 reporter, GFP fluorescence, 18 h; TGF-beta stimulated, 500 pg/mL final. Potency, µM (doses to about 46.1 µM), actives largely listed as inhibitors. 410,000 tested, 1.2% active. AID 588855; also: nearly all actives have a fitted effect of over 65% in size
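Smad-responsive CAGA-GFP expression was quantified in HEPG2 cells exposed to compounds and 500 pg/mL final TGF-beta for 18 h at 37 degrees C; unstimulated wells defined full inhibition.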
HepG2 viability – kills HepG2 cells in TGF-b inhibitor counter-screen; HepG2 CAGA-GFP viability, ATP luminescence, 18 h; Potency, µM (series often up to 46.1 µM), actives largely listed as cytotoxic; 410,000 tested, 0.76% active; AID 588856
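HepG2 CAGA-GFP cells (1000/well, DMEM with 1% FBS) received compound, then TGF-beta at 500 pg/mL final, and were incubated 18 hours at 37 degrees C. Viability was read by CellTiter-Glo luminescence. Media-only wells were set as complete cell-killing and DMSO as no toxicity.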
ATXN2 expr inh – reduces ATXN2 reporter expression in HEK-293 cells. HEK-293 ATXN2-luciferase reporter, luminescence, 24 h. Potency, µM (doses to about 57 µM), usual class: inhibitors. AID 1745845. 360,000 tested, 0.72% active; also: nearly all actives have a fitted effect of over 55% in size
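qHTS (up to 57 uM final) was run with 24 h compound exposure of reporter cells at 37 °C. Each well was multiplexed: SteadyGlo luminescence measured ATXN2-luciferase expression after a fluorogenic Gly-Phe-AFC viability readout (25 uM final).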
S2 tox – viability counter-screen for ATXN expression inhibitors; S2 cells (HEK-293 line with an ATXN2-luciferase reporter) viability, CellTiter-Fluor protease fluorescence, 24 h; Potency, µM (highest dose often 56.7 µM), actives largely listed as cytotoxic; 400,000 tested, 0.49% active; AID 651635; also: nearly all actives have a fitted effect of over 40% in size
LDHA block – inhibitors of human lactate dehydrogenase A; P00338; purified LDHA, NADH/diaphorase-resazurin fluorescence; hits give low values; activity change, % (values are at about 110 or 230 µM); 480,000 tested, 0.15% active; AID 1347041; in the data active = activity change below about -30%; inconclusive = mostly about -25% to -30%
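Resorufin fluorescence (ex540/em590), read at 0 and 20 min after diaphorase/resazurin addition, reports the NADH left after a 5 min room-temperature reaction of 2 nM human LDH5 with 0.06 mM NADH and 0.2 mM pyruvate.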
mIDH1 inhibitor – blocks human mutant IDH1 R132H enzyme | IDH1-R132H enzyme, NADPH consumption, diaphorase/resazurin fluorescence | Potency, µM (series often up to 76.6 µM), usual class: inhibitors | 390,000 tested, 0.093% active; also: nearly all actives have a fitted effect of over 65% in size
Target sequence (O75874 whole entry R132H, stated change not applied): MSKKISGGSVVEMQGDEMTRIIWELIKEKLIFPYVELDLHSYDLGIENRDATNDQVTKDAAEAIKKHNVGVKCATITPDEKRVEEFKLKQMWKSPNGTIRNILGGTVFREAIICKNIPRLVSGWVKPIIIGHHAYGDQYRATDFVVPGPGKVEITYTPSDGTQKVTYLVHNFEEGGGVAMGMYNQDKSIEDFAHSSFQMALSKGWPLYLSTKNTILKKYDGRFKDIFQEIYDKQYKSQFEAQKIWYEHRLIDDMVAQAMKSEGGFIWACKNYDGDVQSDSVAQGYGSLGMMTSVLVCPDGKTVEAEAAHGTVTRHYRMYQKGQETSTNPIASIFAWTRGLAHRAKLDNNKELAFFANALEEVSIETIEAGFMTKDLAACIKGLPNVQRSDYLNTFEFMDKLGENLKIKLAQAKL
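IDH1-R132H (0.5 ug/mL) preincubated 30 min with compound, then NADPH (0.016 mM) and alpha-KG (2 mM) added; 80 min at RT, pH 7.5. Remaining NADPH coupled via diaphorase/resazurin to fluorescence (540/590 nm); concentration-response curves normalized to no-enzyme control.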
Hits are given with their value; 0 = inactive; ? = inconclusive; - = not tested or not shown. Unless noted, calls follow the shape of the dose curve; as a rule, active = well fitted curve in the direction sought with a large enough effect; inconclusive = small, poorly fitted or top-dose-only effect, or another doubt; inactive = no such curve, though single readings can be large; an effect the other way counts as inactive or inconclusive.

SMILES | TGFb inhibitor | HepG2 viability | ATXN2 expr inh | S2 tox | LDHA block | mIDH1 inhibitor
CC(=O)N/C(=C/C(C)C)c1ccccc1 | 0 | 0 | 0 | 0 | 0 | 0
Cc1ccc(NC(=O)c2nc(S(=O)(=O)Cc3ccc(F)cc3)ncc2Cl)cc1C | 5.6µM | 7.1µM | - | - | 0 | 0
Cc1ccc(Nc2nc(-c3ccccc3)nc3ccccc23)cc1 | ? | 0 | ? | ? | 0 | 0
CCc1nc2ccc(C(=O)N3CCN(c4ccccc4)CC3)cc2nc1CC | ? | 0 | 0 | 0 | 0 | 0
Nc1ccc(S(=O)(=O)N2CCc3ccccc32)cc1 | 0 | 0 | 0 | 0 | 0 | 0
O=C(NCCN1CCCCC1)Nc1ccc(F)c(Cl)c1 | 0 | 0 | 0 | 0 | 0 | 0
Nc1c(N2CCN(c3ccccc3)CC2)c2ccccc2oc1=O | 0 | 0 | 0 | 0 | 0 | 0
Cc1ccc(Nc2c3c(nc4nc(-c5cccs5)nn24)CCCC3)cc1F | ? | 0 | 0 | 0 | 0 | ?
Cc1cccc(C(=O)N2CCC(C)(C(=O)NS(=O)(=O)C3CC3)C2)c1C (configuration not stated) | 0 | 0 | 0 | 0 | 0 | -
CCOC(=O)/C(C)=C1\NC(C)(C)Cc2ccccc21 | 0 | 0 | 0 | 0 | -105 | 0
C/C(CC(C)(C)C1CCCCC1)=N\NC(N)=S | 6.31µM | 11.2µM | 31.6µM | 31.6µM | 0 | 0
CNC(=S)N=Nc1c(O)[nH]c2ccccc12 | 0 | 0 | 0 | 0 | 0 | 0
N#CC1=C(N)OC2=C(CC/C2=C\c2ccccc2Cl)C1c1ccccc1Cl (configuration not stated) | 11µM | 0 | - | - | 0 | 0
COc1cccc(CN2CCN(S(=O)(=O)c3ccc(Cl)s3)CC2)c1 | 0 | 0 | 0 | 0 | 0 | 0
NCCCC[C@H](NC(=O)C1CCNCC1)c1nnc([C@@H](N)CO)o1 | 0 | 0 | 0 | 0 | 0 | 0
CC(=O)N(C(C)=O)c1ncnc2c1c(-c1ccc(Cl)cc1)nn2C(C)(C)C | ? | 0 | ? | ? | -47.7 | 0
O=[N+]([O-])c1cc(Br)c(Nc2ccccc2)c([N+](=O)[O-])c1 | 18µM | 0 | - | 13µM | 0 | 0
COc1cccc(CN2CCC(C(=O)N3CCN(Cc4ccc5c(c4)OCO5)CC3)CC2)c1 | 0 | 0 | 0 | 0 | -33 | 0
Cc1ccccc1CN1C(=O)C(O)(c2c[nH]c3ccccc23)c2cc(Cl)ccc21 (configuration not stated) | 16µM | 11µM | 0 | 0 | 0 | 0
CC12CCC(=O)C=C1CCC1C2C(O)CC2(C)C(c3csc(N)n3)CCC12 (configuration not stated) | 0 | 0 | ? | 0 | 0 | 0
O=C(Nc1cccc(-c2ccc(N3CCCCC3)nn2)c1)C(F)(F)F | 0 | 8.91µM | - | ? | 0 | 0
O=C(/C=C/c1ccccc1)/C=C/c1ccccc1 | ? | 0 | ? | 40µM | 0 | 0
Cn1c(=O)c2c(nc(CN3CCC(Cc4ccccc4)CC3)n2CC(N)=O)n(C)c1=O | - | - | - | - | 0 | -
CCc1nc2c(OCCC3CCCCC3)cccn2c1N(C=O)Cc1ccc(OC)cc1 | ? | 20µM | ? | 0 | 0 | -
NC(=O)COc1ccc(/C=C2\C(=O)ON=C2c2ccccc2)cc1 | ? | 0 | 0 | 0 | -57.2 | 0
CCCCNC(=O)C(=O)Nc1ccc2c(c1)N(S(=O)(=O)c1cccs1)CCC2 | 0 | 0 | - | ? | 0 | 0
O=C(CSc1ccc(Br)cc1)NC1CCS(=O)(=O)C1 (configuration not stated) | 0 | 0 | 0 | 0 | 0 | 0
CCn1cc(C(=O)NCc2ccco2)c(=O)c2cc(S(=O)(=O)N3CCCCCC3)ccc21 | 0 | 0 | 0 | 0 | 0 | 0
COc1ccc(/C=C\C(=O)O[C@@H]2C(O)C(O[C@@H]3OC(C)[C@H](O[C@@H]4OCC(O[C@H]5O[C@H](CO)[C@@H](O)C(O)C5O)C(O)C4O)C(O)C3O)[C@H](OC(=O)[C@]34CCC(C)(C)C[C@@H]3C3=CCC5[C@@]6(C)CC(O)C(O[C@@H]7OC(CO)C(O)[C@H](O)[C@H]7O)[C@@](C)(C(=O)O)C6CC[C@@]5(C)[C@]3(CO)CC4)O[C@H]2C)cc1 (some centres not stated) | ? | 0 | 7.08µM | 11.2µM | 0 | 0
CCOc1ccccc1NC(=O)C1CCN(S(=O)(=O)c2cccc3nonc23)CC1 | 0 | 0 | 0 | 0 | 0 | 0
